In PubChem BioAssay (NCI):
This is part of a sample that, as a whole, favours compounds with a hit. Of some 83,000 tested, about 20% had one in any assay.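 Treatment: one concentration, 48 hours, 96-well format. Scoring: percent growth, with anything below 10 considered active.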 Values without a mark were called inactive. Active and inactive are the calls of the source.

System: ACHN renal
Experiment: NCI-60 one-dose screen, 48 h (100 = growth as untreated, 0 = no growth, -100 = all killed)
Conditions: 10 µM unless noted

Which growth does the source give for `O=C(Nc1ccc(CN2CCOCC2)c(C(F)(F)F)c1)c1nc2ccc3[nH]ncc3c2c2c1CCCC2` here?
The growth was 91.5%.

With `CC(C)[C@H]1CCC2=C3CC[C@]45OC(=O)[C@@]6(CCC(C)(C)C[C@H]64)CC[C@@]5(C)[C@]3(C)CC[C@@]21C` as the compound, how does the growth read?
The growth was 72.4% [100 µM].

`Cc1ccc2c(c1)/C(=N\N=C/c1cn(C(C)C)c3ccccc13)C(=O)N2` was tested. Which growth did it give?
The growth was 55.4%.

How did the growth turn out when `COc1ccc(C(=O)c2nccc3cc(OC)c(OC)cc23)cc1OC` was run?
The growth was 91.7%.

How did the growth turn out when `Nc1cc(C(=O)O)[nH]c(=S)n1` was run?
The growth was 103%.

With `CC1(C)CC[C@]2(C(=O)O)CC[C@]3(C)C(=CC[C@@H]4[C@@]5(C)C/C(=C/c6cccnc6)[C@H](O)C(C)(C)[C@@H]5CC[C@]43C)[C@@H]2C1` as the compound, how does the growth read?
Its growth is 2.77% [100 µM] (active).

With `ClC1=C(Cl)C(Cl)=C(Cl)C1=Cc1ccccc1` as the compound, how does the growth read?
Its growth is -35.5% (active).

Which growth does the source give for `CCCCC(CCCCCC(CCCC)C1NC(C)Cc2cc(OC)c(OC)cc21)C1NC(C)Cc2cc(OC)c(OC)cc21` (stereo not drawn) here?
The growth was -100% (active).

`COc1ccccc1S(=O)Nc1ccccc1` (stereo not drawn) was tested. Which growth did it give?
Its growth is 107%.

Which growth does the source give for `Cc1cnc(N)nc1OCC(C)(C)CNC(=O)c1cccc(-c2ccc(S(=O)(=O)Nc3ccc4c(c3)N(C(=O)C3CC3)CCC4)cc2)c1` here?
The growth was 70.2%.

Which growth does the source give for `C=C(C)[C@@H]1CC[C@]2(COC(=O)c3ccccc3C(=O)O)CC[C@]3(C)[C@H](CC[C@@H]4[C@@]5(C)CC[C@H](OC(=O)c6ccccc6C(=O)O)C(C)(C)[C@@H]5CC[C@]43C)[C@@H]12` here?
Its growth is -55.6% [100 µM] (active).

With `Cc1cc(N2CCCCCC2)nc(N2CCN(CC(=O)Nc3ccc4c(ccn4Cc4ccccc4)c3)CC2)n1` as the compound, how does the growth read?
The growth was 55.1%.

With `CC1(C)C(=O)/C(=C\c2cccnc2)C[C@]2(C)[C@H]3CC[C@@H]4[C@H]5[C@H](C(=O)/C=C/c6cccnc6)CC[C@]5(C(=O)O)CC[C@@]4(C)[C@]3(C)CC[C@@H]12` as the compound, how does the growth read?
The growth was -71.1% [100 µM] (active).

`CCN(CC)CCSC(=O)C(O)(c1ccccc1)C1CCCC1` (stereo not drawn) was tested. Which growth did it give?
The growth was 105%.

`O=C(NNc1ccc(-c2ccccc2)nn1)c1ccccc1` was tested. Which growth did it give?
The growth was 100%.

How did the growth turn out when `Cc1cc2c(C(C)C)c(O)c(O)c(C=NCc3ccoc3)c2c(O)c1-c1c(C)cc2c(C(C)C)c(O)c(O)c(C=NCc3ccco3)c2c1O` was run?
The growth was 25.3%.

How did the growth turn out when `c1ccc(-c2nnc(-c3c[nH]c4ncccc34)s2)cc1` was run?
Its growth is 69.4%.

`Cc1ccc(-c2cc(-c3ccc(C)cc3)nc(NCCNc3ccnc4cc(Cl)ccc34)n2)cc1` was tested. Which growth did it give?
Its growth is -87.5% (active).

Which growth does the source give for `Cn1cc(-c2noc(C(=O)c3cn(C)c4ncccc34)n2)c2ccccc21` here?
Its growth is 98.6%.

`Cc1cc(NN=C(c2ccc(O)cc2)c2ccc(O)cc2)c([N+](=O)[O-])cc1[N+](=O)[O-]` was tested. Which growth did it give?
Its growth is 43.7%.

With `O=C(C[n+]1ccn(CC(OCc2ccc(Cl)cc2Cl)c2ccc(Cl)cc2Cl)c1)c1ccc(F)cc1` (stereo not drawn) as the compound, how does the growth read?
The growth was 26.5%.

`COc1cc(-c2nc(SCCC(C)C)nc(Nc3ccc(S(N)(=O)=O)cc3)c2C#N)cc(OC)c1OC` was tested. Which growth did it give?
The growth was 29.5%.

Which growth does the source give for `CC(C)=CCC[C@](C)(O)[C@H]1CC[C@]2(C)[C@@H]1CC[C@@H]1[C@@]3(C)CC[C@H](OC(=O)CCC(=O)O)C(C)(C)[C@@H]3CC[C@]12C` here?
Its growth is 21.4% [100 µM].

`C=C(C)[C@@H]1CC[C@]2(C)[C@H](CC[C@@H]3[C@@H]([C@@](C)(O)CCC=C(C)C)CC[C@]32C)[C@@]1(C)CCC(=O)O` was tested. Which growth did it give?
Its growth is 6.72% [100 µM] (active).

`O=C(CCN1CCCCC1)c1ccc2ccccc2c1` was tested. Which growth did it give?
Its growth is 116%.

For `O=C(N/N=C/c1c(Cl)cccc1Cl)c1cccc(Nc2ccnc(C(F)(F)F)c2)c1`, which growth is on record?
The growth was 87.5%.

How did the growth turn out when `CCc1ccc(C2=C/C(=C/c3ccccc3)C(=O)N2CCc2ccc(S(N)(=O)=O)cc2)cc1` was run?
Its growth is 99%.

With `COc1cc2c(cc1OCCCCCOc1ccc(-n3c(C)nc4ccccc4c3=O)cc1)N=C[C@@H]1CCCN1C2=O` as the compound, how does the growth read?
The growth was 9.23% (active).

How did the growth turn out when `CCN(CCO)CCC(=O)c1ccc([N+](=O)[O-])cc1` was run?
The growth was 110%.

With `COc1c(B(O)O)cccc1-c1nc2ccc3[nH]ncc3c2c2c1CCC2` as the compound, how does the growth read?
The growth was 36.4%.

`Cc1ccc(-c2cc(O)c(-c3ccc(C)cc3C)cc2O)c(C)c1` was tested. Which growth did it give?
The growth was 73.2%.

With `C=C(C)[C@@H]1CC[C@]2(c3ncc(C)o3)CC[C@]3(C)[C@H](CC[C@@H]4[C@@](C)(CCC#N)[C@H](C(=C)C)CC[C@]43C)[C@@H]12` as the compound, how does the growth read?
Its growth is -97.8% [100 µM] (active).

`Nc1nc(Nc2ccccc2)c2ncn(Cc3ccc4c(c3)OCO4)c2n1` was tested. Which growth did it give?
Its growth is 56.7%.

`CC(=O)OC[C@]12CC[C@@H](C(=O)CBr)[C@@H]1[C@H]1CC[C@@H]3[C@@]4(C)CCCNC(C)(C)[C@@H]4CC[C@@]3(C)[C@]1(C)CC2` was tested. Which growth did it give?
Its growth is -90.1% [100 µM] (active).

Which growth does the source give for `C[C@@H]1C[C@H]2C(=O)O[C@@H](C)[C@H](NC(=O)[C@H](Cc3cc(F)cc(F)c3)NC(=O)Nc3ccc(Cl)cc3F)C(=O)N3C[C@H](O)C[C@H]3C(=O)N3CCN(C)C[C@H]3C(=O)N[C@@H](C)C(=O)N2C1` here?
Its growth is 104%.

`COC(=O)C(=Cc1ccccc1[N+](=O)[O-])C(=O)OC` was tested. Which growth did it give?
Its growth is 48.7%.

Which growth does the source give for `CC1Cc2c(Cl)ncnc2N(C)c2ccc(Cl)cc21` (stereo not drawn) here?
Its growth is 11.8%.

For `CC1(C(=O)O)CCC(N)(C(=O)O)C1(C)C` (stereo not drawn), which growth is on record?
Its growth is 116%.
